For 39 compounds, inhibition results are on record in ChEMBL document CHEMBL3433997, “St. Jude Leishmania screening dataset” (2016).

Each structure is given as a SMILES string.

A word on the inhibition: it is the change of the read-out against control, counted positive when it falls.

This test addresses Glucose transporter (Leishmania mexicana) (UniProt O61059). Put plainly: ST_JUDE_LEISH: Cytotoxicity at 2uM final concentration against transgenic Leishmania Mexicana promastigotes LmGT2 that are glucose transport deficient and complemented with the L. Mexicana glucose transporter 2. Activity is measured by DNA content using SYBR green in vitro. It is filed as functional.
Regarding `Cc1ccccc1Oc1ccc(Nc2ccnc(Nc3cccc(C(N)=O)c3)n2)cc1C(F)(F)F`, the inhibition turned out to be 1.52%.
For the compound `CCOC(=O)C(C(C)=O)C(c1ccccc1)C(C(C)=O)C(=O)OCC` (centres undefined), the inhibition stood at 0.94%.
For `Cc1cccc2nc(-c3cccc(-c4cccc(NC(=O)Cc5c[nH]cn5)c4)c3)[nH]c12` the value was 2.94%; for `CS(=O)(=O)c1ccc(-c2cncc(Nc3cccc([N+](=O)[O-])c3)c2)cc1`, 6.3%.
For `CN(C)CCNC(=O)c1ccc(-c2ccc3c(Nc4ccccc4)c(C(N)=O)cnc3c2)cc1` the value was 2.36%; for `COc1ccc2nccc([C@@H](O)CN3CCC(NCc4cc5cccc6c5n(c4=O)CCC6)CC3)c2c1`, 2.27%; for `CC(C)c1ccc(CN2CCC(NC(=O)c3ccc(-c4ccccc4F)s3)CC2)cc1`, -1.39%.
For `O=C(Nc1ccsc1)Nc1cccc(-c2cccc(-c3nc4ccccc4[nH]3)c2)c1` the value was 4.27%; for `Cc1ccc2nc(N/C(N)=N/C(=O)NC3CCCCC3)nc(C)c2c1`, 2.16%.
Take `CN(C)c1ccc(-c2csc(C(=O)NC3CCCCN(Cc4ccc(C(C)(C)C)cc4)C3)c2)cc1` (centres undefined): the inhibition worked out at 1.96%.
Regarding `O=C(Nc1ccc(-c2nc3ccccc3[nH]2)cc1)c1ccc(Cl)s1`, the inhibition was determined as 1.71%.
For `Oc1cc(Nc2ccnc3cc(-c4cccc(CN5CCOCC5)c4)ccc23)c(F)cc1Cl` the value was 3.67%.
Consider `COc1ccccc1N1CCN(C(C(=O)NCc2ccc3c(c2)OCO3)c2ccc3c(c2)OCCCO3)CC1` (centres undefined), for which the inhibition was determined as 3.62%.
For `Cc1ccc2ccccc2c1CCCON1C(=N)N=C(N)NC1(C)C` the value was 2.74%.
For `CN(C)S(=O)(=O)n1ncc2c3c(N)nc(N)nc3ccc21` the value was 0.96%; for `Cc1[nH]c(C)c(-c2ccc(-c3ccccc3Cl)nc2)c(=O)c1Br`, -0.05%; for `COc1cc(NC(=O)/C=C/c2ccccc2Cl)cc(OCCN2CCC(O)(c3ccccc3)CC2)c1`, 4.61%.
For `O=C(Nc1ccc(Cl)cc1F)NC1CCN(CCCCCNC(=O)C2CC2c2ccc(Cl)c(Cl)c2)CC1` (centres undefined) the value was 3.62%; for `Cc1ccc(Nc2nc(N/N=C/c3cccc([N+](=O)[O-])c3)nc(Nc3ccccc3)n2)c(C)c1`, -0.87%; for `CC(CNC(=O)C(c1cc2ccccc2o1)N1CCN(C(c2ccccc2)c2ccccc2)CC1)c1ccccc1` (centres undefined), 3.92%.
Take `O=C(CSc1nn(-c2ccccc2)c(=S)s1)c1c[nH]c2ccccc12`: the inhibition turned out to be 2.3%.
As for `Cc1ccc(S(=O)(=O)N(C)c2ccccc2C(=O)Nc2ccccc2Oc2ccccc2)cc1`, the inhibition was -3.37%.
For `COc1cc(Br)c(S(=O)(=O)n2cc(CN3CCC(N)CC3)c3cc(Cl)ccc32)cc1OC` the value was 0.57%.
For `COc1cc(C=NN=c2cc(C)[nH]c3ccccc23)cc(OC)c1OC` the value was 1.6%.
For `CCCc1cc(Cc2cnc(N)nc2N)c2cccnc2c1OC` the value was 4.33%; for `CC(Cc1ccc(CNC(=O)NCc2ccc(CC(C)NCCc3cccc(Cl)c3)cc2)cc1)NCCc1cccc(Cl)c1` (centres undefined), 18.9%; for `O=C(CCc1c[nH]cn1)Nc1ccc(-c2ccc(-c3nc4ccccc4[nH]3)cc2)cc1`, 15.2%.
Consider `CN(C)CCN(C)Cc1cccc(-c2cccc(NC(=O)c3cccc(C#N)c3)c2)c1`, for which the inhibition was 4.89%.
For `COc1ccc2c(C)cc(NCCCN(C)C)nc2c1`, the inhibition is -1.1%.
For `CN(C)c1ccc(-c2cscc2C(=O)NC2CCCN(Cc3cccnc3)C2)cc1` (centres undefined) the value was -0.28%; for `COC(=O)c1ccc2nc(-c3ccc(/C=C/C(=O)NC4CCN(Cc5ccccc5)CC4)cc3)[nH]c2c1`, 5.84%.
For `CC(=O)Oc1c(Br)c(C)nc(C)c1-c1ccc(Oc2ccc(OC(F)(F)F)cc2)cc1` the value was 0.37%; for `COc1ccc2nccc(N3CCC(SCCNCc4ccc5c(n4)NC(=O)CS5)C3)c2n1` (centres undefined), 0.51%.
For `Cc1ccc2cc(NC(=O)CCCCCCCON3C(N)=NC(N)=NC34CCCCC4)ccc2n1` the value was 0.83%; for `C#CCOc1ccc(N2C(N)=NC(N)=NC2(C)C)cc1`, -0.42%; for `O=C(c1cc2nc3c(c(C(F)(F)F)n2n1)CCc1ccccc1-3)N1CCN2CCCC2C1` (centres undefined), 2.07%.
As for `Cc1cc(-c2cccc(CNCCc3ccc(Cl)cc3)c2)cnc1N`, the inhibition was 7.77%.
For `Oc1ccccc1CN1CCN(C(c2ccccc2)c2ccccc2)CC1` the value was -0.06%.
`COc1cc(NC(=O)c2sc(-c3ccc(Cl)cc3)cc2NC(=O)CN2CCCC2)ccc1OCCN1CCCC1`: the inhibition was found to be 4.39%.
